Test results as given in PubChem BioAssay (NCATS).
Results filed as inconclusive are left out. Calls of active or inactive are those of the source. Unless noted, calls come from the whole dose curve; as a rule, active = well fitted curve in the direction sought with a large enough effect; inconclusive = small, poorly fitted or top-dose-only effect, or another doubt; inactive = no such curve, though single readings can be large; an effect the other way counts as inactive or inconclusive.

Assays:
[1] = target: ATP-dependent 6-phosphofructokinase (Trypanosoma brucei brucei) (UniProt O15648); assay: qHTS Assay to Find Inhibitors of T. brucei phosphofructokinase: hit validation (AID 492961);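 note: luminescence reports ADP formed as PFK phosphorylates fructose-6-phosphate with ATP; % is set by controls: 0 for no effect and ±100 for the full control effect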
In short: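 Inhibition of parasite PFK is measured as reduced ADP formation, quantified via luciferase after ATP depletion. Assay used 0.1 mM ATP, 0.5 mM F6P, 1.25 nM enzyme, 45 min incubation.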

[2] = target: Ubiquitin carboxyl-terminal hydrolase 1 (Homo sapiens) (UniProt O94782); assay: Inhibitors of USP1/UAF1: Pilot qHTS (AID 504865);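 note: rhodamine fluorescence freed from ubiquitin-rhodamine substrate followed over time; top concentration of the series differs between compounds; % is set by controls: 0 for no effect and ±100 for the full control effect; nearly all actives have a fitted effect of over 35% in size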
In short: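 1nM USP1/UAF1 + cpd, 15 min RT; start w/ Ub-Rho 150nM final; kinetic FL 480/540 nm, 6 reads q60 s. Buffer 50mM HEPES pH 7.8, 0.5mM EDTA, 1mM TCEP, 0.01% Tween-20, 0.1 mg/ml BSA.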

[3] = target: Luciferin 4-monooxygenase (Photinus pyralis) (UniProt P08659); assay: Biochemical firefly luciferase enzyme assay for NPC (AID 624030);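 note: purified P. pyralis luciferase at 10 nM with luciferin and ATP substrate; 0% = DMSO and -100% = full luciferase inhibition by PTC124 control; nearly all actives have a fitted effect of over 70% in size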
In short: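 Purified P. pyralis luciferase at 10 nM in 50 mM Tris Acetate (final), luminescence read within 5 minutes of enzyme addition to compounds. Activity normalised to PTC124 versus DMSO; concentration-response curves classed by r2, magnitude and activity.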

[4] = S16 Schwann cell viability assay (CellTiter-Glo assay) (AID 624031);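 note: cellular ATP luminescence as a viability measure; plate controls were DMSO-treated cells for no effect and cell-free wells for full effect; nearly all actives have a fitted effect of over 70% in size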
In short: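 Luminescent ATP read-out (CellTiter-Glo) after 24 h compound exposure of native S16 rat Schwann cells at 37 °C. Signals were normalized between cell-free wells and DMSO-treated cells, set as 0% activity.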

[5] = S16 Schwann cell PMP22 intronic element firefly luciferase assay (AID 624032);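 note: plate controls were DMSO for no effect and PTC124 positive control mean for full effect; nearly all actives have a fitted effect of over 30% in size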
In short: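 Rat S16 Schwann cells stably carrying firefly luciferase driven by a PMP22 intronic element, in 10% FBS, treated 24 h at 37 C. ONE-Glo luminescence normalized to PTC124 control and DMSO (0%); curves classed by r2, magnitude and activity.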

[6] = S16 Schwann cell PMP22 intronic element beta-lactamase assay (AID 624044; calls by dose curve;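 note: 0% = DMSO and -100% = potassium clavulanate positive control; nearly all actives have a fitted effect of over 15% in size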); conditions: S16 rat Schwann cells, PMP22 element beta-lactamase FRET, 24 h; ratio activity, negative = inhibition: at 38.3 µM (top of the series)
In short: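 Rat S16 Schwann cells with beta-Lac driven by a PMP22 intronic element, compound-treated 24 h at 37 °C. LiveBLAzer FRET B/G read: 460 nm normalized to potassium clavulanate vs DMSO; 535 nm FRET as viability; concentration-effect curves classified.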

[7] = qHTS profiling for inhibitors of Plasmodium falciparum proliferation (AID 504749);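 note: 0% = DMSO vehicle and full inhibition = artemisinin control; nearly all actives have a fitted effect of over 60% in size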; conditions: P. falciparum in erythrocytes, SYBR Green DNA, 72 h, at 28.7 µM (top of the series)
In short: (§1)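 Readout was DNA-dye fluorescence from lysed cultures, ex 485/em 535 nm. Parasitized red cells had grown 72 h with compound; data scaled between 0.29 uM artemisinin and DMSO wells and corrected using vehicle-only plates.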

[8] = test system: 3D7; assay: as above; conditions: P. falciparum in erythrocytes, SYBR Green DNA, 72 h; series mostly up to 28.7 µM
In short: as §1

[9] = test system: 7G8; assay: as above; conditions: P. falciparum in erythrocytes, SYBR Green DNA, 72 h; series mostly up to 28.7 µM
In short: as §1

[10] = test system: AA1029; assay: as above; conditions: P. falciparum in erythrocytes, SYBR Green DNA, 72 h; series mostly up to 28.7 µM
In short: as §1

[11] = test system: AS120; assay: as above; conditions: P. falciparum in erythrocytes, SYBR Green DNA, 72 h; series mostly up to 28.7 µM
In short: as §1

[12] = test system: ATS189; assay: as above; conditions: P. falciparum in erythrocytes, SYBR Green DNA, 72 h; series mostly up to 28.7 µM
In short: as §1

[13] = test system: ATS95; assay: as above; conditions: P. falciparum in erythrocytes, SYBR Green DNA, 72 h; series mostly up to 28.7 µM
In short: as §1

[14] = test system: C2A; assay: as above; conditions: P. falciparum in erythrocytes, SYBR Green DNA, 72 h; series mostly up to 28.7 µM
In short: as §1

[15] = test system: CP185; assay: as above; conditions: P. falciparum in erythrocytes, SYBR Green DNA, 72 h; series mostly up to 28.7 µM
In short: as §1

[16] = test system: CP191; assay: as above; conditions: P. falciparum in erythrocytes, SYBR Green DNA, 72 h; series mostly up to 28.7 µM
In short: as §1

[17] = test system: CP192; assay: as above; conditions: P. falciparum in erythrocytes, SYBR Green DNA, 72 h; series mostly up to 28.7 µM
In short: as §1

[18] = test system: CP194; assay: as above; conditions: P. falciparum in erythrocytes, SYBR Green DNA, 72 h; series mostly up to 28.7 µM
In short: as §1

[19] = test system: CP201; assay: as above; conditions: P. falciparum in erythrocytes, SYBR Green DNA, 72 h; series mostly up to 28.7 µM
In short: as §1

[20] = test system: CP203; assay: as above; conditions: P. falciparum in erythrocytes, SYBR Green DNA, 72 h; series mostly up to 28.7 µM
In short: as §1

[21] = test system: CP211; assay: as above; conditions: P. falciparum in erythrocytes, SYBR Green DNA, 72 h; series mostly up to 28.7 µM
In short: as §1

[22] = test system: CP215; assay: as above; conditions: P. falciparum in erythrocytes, SYBR Green DNA, 72 h; series mostly up to 28.7 µM
In short: as §1

[23] = test system: CP217; assay: as above; conditions: P. falciparum in erythrocytes, SYBR Green DNA, 72 h; series mostly up to 28.7 µM
In short: as §1

[24] = test system: CP237; assay: as above; conditions: P. falciparum in erythrocytes, SYBR Green DNA, 72 h; series mostly up to 28.7 µM
In short: as §1

[25] = test system: CP238; assay: as above; conditions: P. falciparum in erythrocytes, SYBR Green DNA, 72 h; series mostly up to 28.7 µM
In short: as §1

[26] = test system: CP247; assay: as above; conditions: P. falciparum in erythrocytes, SYBR Green DNA, 72 h; series mostly up to 28.7 µM
In short: as §1

[27] = test system: CP250; assay: as above; conditions: P. falciparum in erythrocytes, SYBR Green DNA, 72 h; series mostly up to 28.7 µM
In short: as §1

[28] = test system: CP252; assay: as above; conditions: P. falciparum in erythrocytes, SYBR Green DNA, 72 h; series mostly up to 28.7 µM
In short: as §1

[29] = test system: CP256; assay: as above; conditions: P. falciparum in erythrocytes, SYBR Green DNA, 72 h; series mostly up to 28.7 µM
In short: as §1

[30] = test system: CP260; assay: as above; conditions: P. falciparum in erythrocytes, SYBR Green DNA, 72 h; series mostly up to 28.7 µM
In short: as §1

[31] = test system: CP262; assay: as above; conditions: P. falciparum in erythrocytes, SYBR Green DNA, 72 h; series mostly up to 28.7 µM
In short: as §1

[32] = test system: CP265; assay: as above; conditions: P. falciparum in erythrocytes, SYBR Green DNA, 72 h; series mostly up to 28.7 µM
In short: as §1

Chain of Luciferin 4-monooxygenase (Photinus pyralis) (P08659 whole entry, looked up): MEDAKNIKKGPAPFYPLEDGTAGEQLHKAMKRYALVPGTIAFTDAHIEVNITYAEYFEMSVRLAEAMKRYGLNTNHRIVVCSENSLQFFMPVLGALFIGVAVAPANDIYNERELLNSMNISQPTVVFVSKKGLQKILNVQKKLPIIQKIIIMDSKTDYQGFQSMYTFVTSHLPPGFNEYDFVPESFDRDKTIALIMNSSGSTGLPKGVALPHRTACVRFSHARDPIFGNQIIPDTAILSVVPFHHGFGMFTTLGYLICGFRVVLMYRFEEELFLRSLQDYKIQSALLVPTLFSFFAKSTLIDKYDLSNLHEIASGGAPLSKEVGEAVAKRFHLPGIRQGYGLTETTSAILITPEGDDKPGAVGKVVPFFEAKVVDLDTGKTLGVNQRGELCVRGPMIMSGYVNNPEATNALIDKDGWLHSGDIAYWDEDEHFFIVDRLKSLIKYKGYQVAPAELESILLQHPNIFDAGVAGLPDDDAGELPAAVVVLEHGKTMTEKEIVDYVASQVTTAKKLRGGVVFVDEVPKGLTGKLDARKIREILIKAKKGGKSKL
Chain of Ubiquitin carboxyl-terminal hydrolase 1 (Homo sapiens) (O94782 whole entry, looked up): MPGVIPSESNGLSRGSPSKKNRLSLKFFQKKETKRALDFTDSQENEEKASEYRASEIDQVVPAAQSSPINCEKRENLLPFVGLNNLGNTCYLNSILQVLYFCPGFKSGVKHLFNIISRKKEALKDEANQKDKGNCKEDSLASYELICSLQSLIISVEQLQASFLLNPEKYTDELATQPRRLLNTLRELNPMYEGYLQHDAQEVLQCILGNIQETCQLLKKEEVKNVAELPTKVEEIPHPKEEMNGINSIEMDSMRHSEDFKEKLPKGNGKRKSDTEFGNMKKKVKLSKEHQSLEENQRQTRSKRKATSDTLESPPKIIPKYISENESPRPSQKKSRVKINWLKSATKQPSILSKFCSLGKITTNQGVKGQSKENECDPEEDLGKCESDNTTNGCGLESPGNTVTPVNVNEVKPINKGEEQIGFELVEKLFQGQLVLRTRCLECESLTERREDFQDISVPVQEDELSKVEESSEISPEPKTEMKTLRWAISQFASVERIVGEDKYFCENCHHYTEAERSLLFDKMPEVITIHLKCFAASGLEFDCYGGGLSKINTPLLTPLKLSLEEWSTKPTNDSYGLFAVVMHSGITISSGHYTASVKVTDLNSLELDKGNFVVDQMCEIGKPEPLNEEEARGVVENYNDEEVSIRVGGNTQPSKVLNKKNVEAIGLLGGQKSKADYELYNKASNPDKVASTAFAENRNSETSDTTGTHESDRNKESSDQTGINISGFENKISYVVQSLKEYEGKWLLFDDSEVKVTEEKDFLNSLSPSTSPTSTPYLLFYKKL
Chain of ATP-dependent 6-phosphofructokinase (Trypanosoma brucei brucei) (O15648 whole entry, looked up): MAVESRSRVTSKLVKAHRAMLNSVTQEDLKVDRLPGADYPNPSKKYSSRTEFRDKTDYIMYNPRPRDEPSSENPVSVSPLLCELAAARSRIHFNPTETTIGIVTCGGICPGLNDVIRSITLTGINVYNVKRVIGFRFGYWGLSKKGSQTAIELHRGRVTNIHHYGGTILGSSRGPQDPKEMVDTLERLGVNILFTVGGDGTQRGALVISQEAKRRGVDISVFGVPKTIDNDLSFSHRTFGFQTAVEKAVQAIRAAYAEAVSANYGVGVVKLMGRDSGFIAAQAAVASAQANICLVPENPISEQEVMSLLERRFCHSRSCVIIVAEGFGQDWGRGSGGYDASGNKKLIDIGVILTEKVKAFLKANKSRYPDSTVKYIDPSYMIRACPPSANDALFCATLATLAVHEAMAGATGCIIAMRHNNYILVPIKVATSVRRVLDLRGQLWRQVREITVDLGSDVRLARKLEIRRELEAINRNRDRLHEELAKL

C=C1[C@@H]2CC[C@H](C2)C1(C)C
inactive: Potency [1] | Potency [2] | Potency [3] | Potency [4] | Potency [5] | Potency [6] | activity, negative = inhibition ([7]; parasite line A) 10.4% | activity, negative = inhibition ([7]; parasite line B) -2.91% | Potency [8] | Potency [9] | Potency [10] | Potency [11] | Potency [12] | Potency [13] | Potency [14] | Potency [15] | Potency [16] | Potency [17] | Potency [18] | Potency [19] | Potency [20] | Potency [21] | Potency [22] | Potency [23] | Potency [24] | Potency [25] | Potency [26] | Potency [27] | Potency [28] | Potency [29] | Potency [30] | Potency [31] | Potency [32]
